Screens deposited in PubChem BioAssay by several laboratories.
CYP2C19 activ – cytochrome P450 2C19 (human) activation | P33261 | recombinant CYP2C19, luciferin-H EGE luminescence; hits give high values; 0 = fully inhibited enzyme, 1 = untreated enzyme | activation factor at 5 µM | 96,000 tested, under 10 active | AID 1025;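 active means activation factor of at least 2 at 5 µM in the primary screen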
CYP2C19 inhib – inhibitors of human CYP2C19. actives 21% (n = 96,000). P33261. CYP2C19 Supersomes, luciferin-H EGE luminescence, 30 min. inhibition, % at 5 µM;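 active means CYP2C19 inhibition above a set limit at 5 µM in the primary screen, cut at about 50% in these data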
PLK1 kinase inh – blocks human PLK1 kinase activity; P53350; recombinant PLK1 kinase, TR-FRET peptide phosphorylation; inhibition, % at 10 µM; actives 0.53% (n = 97,000);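 active means inhibition of 50% or more in the single-concentration screen; inactive means inhibition below 50%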
CYP2C9 inh – inhibitors of human CYP2C9. P11712. CYP2C9 Supersomes, luciferin-H conversion, luminescence. inhibition, % at 5 µM. actives 20% (n = 96,000);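 active means blocking of liver enzyme CYP2C9 beyond about 50% at 5 µM, limit read from the data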
Target sequence (P11712 whole entry, looked up): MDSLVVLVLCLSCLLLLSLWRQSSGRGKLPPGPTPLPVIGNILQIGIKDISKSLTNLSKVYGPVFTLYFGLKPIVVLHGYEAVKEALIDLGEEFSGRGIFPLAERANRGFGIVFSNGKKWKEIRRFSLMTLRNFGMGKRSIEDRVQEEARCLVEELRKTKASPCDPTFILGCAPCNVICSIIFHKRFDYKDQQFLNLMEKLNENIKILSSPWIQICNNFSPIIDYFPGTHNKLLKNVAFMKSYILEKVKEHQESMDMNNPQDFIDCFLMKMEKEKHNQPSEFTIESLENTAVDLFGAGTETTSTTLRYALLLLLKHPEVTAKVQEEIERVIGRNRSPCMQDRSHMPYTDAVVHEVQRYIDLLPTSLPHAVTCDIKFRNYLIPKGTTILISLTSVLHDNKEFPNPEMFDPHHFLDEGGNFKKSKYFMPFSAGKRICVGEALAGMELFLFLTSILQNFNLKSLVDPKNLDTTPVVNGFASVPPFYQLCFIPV
Plk1 PBD FP – blocks phosphopeptide binding to human Plk1 polo box domain. P53350. Plk1 PBD phosphopeptide binding, fluorescence polarization. inhibition, %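 (tested at about 20 µM)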. actives 0.13% (n = 97,000); in the data active means inhibition above about 34%, passing the limit was not always enough
CYP2C9 activ – activators of human CYP2C9. P11712. recombinant CYP2C9, luciferin-H conversion, luminescence; hits give high values; factor 1 = untreated enzyme, 0 = blocked. activation factor at 5 µM. actives 1.4% (n = 96,000);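 active means activation factor of 2 or more for CYP2C9 at a 5 µM dose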
Hits are given with their value; n = inactive; x = no result shown. A selection: hits, their analogues and other compounds. The true share with any hit is near 28%.

SMILES	CYP2C19 activ	CYP2C19 inhib	PLK1 kinase inh	CYP2C9 inh	Plk1 PBD FP	CYP2C9 activ
O=C(NCc1ccccc1)c1cccc(NC(=O)c2ccco2)c1	n	56	n	85	n	n
O=C(CCc1ccccc1)Nc1ccc2c(c1)OCCO2	n	n	n	n	n	n
COC(=O)c1cc2ccsc2n1CC(=O)N(C)C1CCCCC1	n	n	n	n	n	n
COc1ccc(Cl)cc1NC(=O)CN(c1ccccc1)S(=O)(=O)N(C)C	n	81	n	n	n	n
CN(C)c1ccnc(SCc2ccccc2Cl)c1C#N	n	70	n	n	n	n
O=C(c1ccc(Br)cc1)N1CCCC1	n	n	n	n	n	n
O=C(N1CCN(c2cccc(Cl)c2)CC1)C1(S(=O)(=O)c2ccc(Cl)cc2)CC1	n	57	n	n	n	n
COC(=O)CNS(=O)(=O)c1ccc(C)cc1	n	n	n	n	n	n
CC(=O)c1ccc(NC(=O)CSc2nccn2CCc2ccccc2)cc1	n	52.7	n	n	n	n
COc1ccc(C2C=C(c3ccccc3)Nc3nc(NC(C)=O)nn32)cc1 (stereo not given)	n	n	n	n	n	n
Cc1cc(NC(=O)CCC(=O)N(c2ccccc2)C2(C(=O)NC3CCCCC3)CCCC2)no1	n	n	n	n	n	n
Cc1ccc(Cn2ccc(NC(=O)c3cc4nc5c(c(C(F)(F)F)n4n3)CCc3ccccc3-5)n2)cc1	n	n	n	71.0	n	n
Cc1cccc(-n2ncc3c(N4CC(C)CC(C)C4)ncnc32)c1 (stereo not given)	n	n	n	81	n	n
Cn1c(=O)c2c(nc(SCC(=O)N3CCc4ccccc43)n2Cc2ccc(F)cc2)n(C)c1=O	x	x	n	x	n	x
Cc1nc2ccccc2n1CC(O)Cn1c2ccccc2c2ccccc21 (stereo not given)	n	75	n	78	n	n
CCOC(=O)c1c(NC(=O)CN2CCOCC2)sc2c1CC(C)(C)OC2	n	n	n	73.7	n	n
O=C(c1cccnc1)N1CCN(c2c(Cl)cccc2[N+](=O)[O-])CC1	n	82.0	n	n	n	n
O=C(CSc1ncnc2c1cnn2-c1ccccc1Cl)N1CCN(C(=O)c2ccco2)CC1	n	n	n	n	n	n
CC1=C(C)C(=O)NC(Nc2nc(C)c3cc(C)cc(C)c3n2)N1 (stereo not given)	x	x	n	x	n	x
O=C(O)c1cccc(CSc2nnc(Cc3ccccc3)o2)c1	n	n	n	n	n	n
CS(=O)(=O)Nc1ccc(Br)cc1C(=O)c1ccccc1	n	92	n	88	n	n
CC1=C(C(=O)OCC2CCCO2)C(c2ccccc2)NC(=O)N1 (stereo not given)	n	62	n	n	n	n
Cc1ccc(-c2nc3ccc(NS(=O)(=O)c4ccccc4)cc3[nH]2)o1	n	100	n	100	n	n
CCNS(=O)(=O)c1ccc(NC(=O)Cc2ccc(F)cc2)cc1	n	n	n	n	n	n
CC1CCCCC12NC(=O)N(CC(=O)c1ccc[nH]1)C2=O (stereo not given)	n	n	n	n	n	n
SMILES	CYP2C19 activ	CYP2C19 inhib	PLK1 kinase inh	CYP2C9 inh	Plk1 PBD FP	CYP2C9 activ
COc1ccc(CC(=O)N2CCCc3ccccc32)cc1	n	55.3	n	n	n	n
O=C(NCc1ccco1)c1cccc(NC(=O)c2ccco2)c1	n	n	n	82	n	n
Cc1ccc(O)c(C(=O)c2cnn(-c3ccccc3)c2)c1	n	n	n	n	n	n
COc1cc(/C=N\n2cnnc2)ccc1OCC(=O)Nc1ccc(C)cc1	n	n	n	n	n	n
N#Cc1ccc(Nc2ccccc2)c(N)c1	n	n	n	n	n	n
N#CC1=C2SCN(c3ccccc3)CN2C(=O)CC1c1cccs1 (stereo not given)	n	50	n	83	n	n
O=[N+]([O-])c1cccnc1N1CCC(c2cc(-c3ccc(Cl)cc3Cl)n[nH]2)CC1	n	n	n	85	n	n
CCOc1cc(Br)ccc1S(=O)(=O)N1CC(C)OC(C)C1 (stereo not given)	n	n	n	n	n	n
CCOC(=O)N1CCC(NC(=O)c2ccc(CS(=O)(=O)c3ccc(OC)cc3)o2)CC1	n	n	n	93	n	n
N#CC1=C(N)Oc2cc(N)ccc2C1C1CCCCC1 (stereo not given)	n	84	n	n	n	n
O=C(Nc1c(Cl)cc(Cl)cc1C(=O)NCc1cccnc1)c1ccc(Cl)cc1Cl	n	n	n	n	57.4	n
CCc1nc2ccccc2c(C(=O)Oc2cccc3cccnc23)c1C	n	n	n	n	n	n
CC(/C=C/c1cccs1)=C\C(=O)O	n	n	n	n	n	n
COc1ccccc1NS(=O)(=O)c1ccc(C)c(C(=O)NCC2CCCO2)c1 (stereo not given)	n	n	n	n	n	n
CCc1ccc(C(=O)COC(=O)c2cnccn2)cc1	n	n	n	n	n	n
O=C(Cc1ccccc1)n1nc(-c2ccco2)nc1SCc1ccccc1	n	68	n	n	n	n
CCOC(=O)c1c(NC(=O)CNCCO)sc(C)c1C	n	n	n	65	n	n
Cc1ncsc1CCSc1nc2ccccc2c(=O)n1C	n	77	n	68	n	n
COc1cc(OC)cc(C(=O)Nc2c(F)cccc2F)c1	x	x	n	x	n	x
COc1cccc(-n2nnc3c(=O)n(CC(=O)N4CCCc5ccccc54)cnc32)c1	n	n	n	n	n	n
O=C(NCc1ccco1)C(c1ccccc1)N(Cc1cccnc1)C(=O)Cn1nnc2ccccc21 (stereo not given)	n	n	n	n	n	n
COc1ccc(/C=N/n2c(N)nc(-c3ccccc3)c2-c2ccccc2)cc1	n	n	n	n	n	n
CCOC(=O)c1c(NC(=O)CCc2ccc(CC)o2)sc(C)c1C	n	n	n	n	n	n
CCOC(=O)C1=C(O)C(Nc2nc3ccccc3s2)(C(F)(F)F)N=C1C (stereo not given)	n	97.6	n	n	n	n
Cc1cc2c(c(=O)n1Cc1ccco1)C(c1cccnc1)C(C#N)=C(N)O2 (stereo not given)	n	n	n	66.3	n	n
CCN1CCCC1CNC(=O)C1CCN(Cc2nc(-c3cccc(Br)c3)oc2C)CC1 (stereo not given)	n	n	n	n	n	n
COc1ccc(N2CCn3c2nc2c3c(=O)n(CCc3ccccc3)c(=O)n2C)cc1	n	n	x	n	x	n
COc1cccc(C(=O)O/N=C/c2ccc(Sc3ccc(C)cc3)nc2)c1	n	n	n	n	n	n
CCOC(=O)c1ccc(S(=O)(=O)N2CCN(CC3CC=CCC3)CC2)cc1 (stereo not given)	n	n	n	n	n	n
